# System: VDR:RXRa (NR concentration 270 nM, RXRa partner concentration 90 nM)
# Assay: PBM binding z-score (relative to random genomic background probes); higher = stronger binding; sequences stand for … in GC…GCGATTGACAGCGTAGAATGAAGG
# Procedure: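 Protein-binding microarray (Agilent 4x180K custom design, double-stranded 60-nt probes: 5' GC cap, 34-nt variable region, 24-nt constant primer region; full probe sequence given). Purified or IVT nuclear receptor:RXRα heterodimers (3:1 NR:RXRα, mostly 270:90 nM) or homodimers were incubated for 1 h in PBS with 2% milk and no ligand, then detected with Alexa488 antibodies. Fluorescence from o1-orientation probes (~5 replicates averaged) was converted to z-scores against 500 random hg19 background probes. Variable regions are seed direct-repeat (DR0–DR5) sites, all their single-nucleotide variants and half-site ablations.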
row,Sequence,PBM binding z-score
1,CCTATTAGTTGACCATAAGGACAACCGAAGCTCG,1.07
2,TAGCGTAGGTCATTGGGCCAGTATAGTACGCATC,2.41
3,TCATATAGGTAAATGCTAGGTCAAAGTCCGATCT,2.15
4,TCTATTAGTTGAAGAGCAACCGACGAGTCCGTTT,0.538
5,CAAACTAGGTCATTGACAGGACAGTGAATAGTAA,2.42
6,TTACCAAGGTGAGCTGAGGTCGTTAATCCAACTC,3.68
7,GCCAGCAGGCCATTTGGGTCACTCAATGACGGGC,0.978
8,CTCGAAAGGTCCGTTGAGGTGAGTATACGGATAA,0.243
9,TCTTGTAGATCAATAGAGGTTAAGAACGTGCGCT,1.27
10,ATCGAAAGGTCGACGAGGTAAGTATACACCGTTT,4.59
11,TCATATAGGTAAAGGTGAAGGTCGAACGATATGA,1.63
12,TCTATTAGTTGATTAGGTCAACCGAAACAGCGGA,1.94
13,CGAACTAGGTGAAGGACAGTGAATCTCCGCACGC,-0.403
14,TCGAGTAGGTTAGTAGGGGCATTCAGCCAACATA,3.1
15,ATCGAAAGGTCGAGGGGAGTATAGAGAAAGGGAA,2.67
16,CCTACTGGGCCATCAGGTCATTGAGATCAACGTT,3.41
17,TCTCTGAGGACACGAAGGTCAGAGCTTTCCAGAG,2.6
18,ATATGTAGGCTACATCCGGGTCATTCAGGCTATG,2.92
19,AGTCAAAGTTCAGGACGAGGTAACGAAAAGCACG,2.95
20,TTACCAAGGTGAATGGTCGTTGATGCACGCCTTG,-0.0229

row,Sequence,PBM binding z-score
1,CGAACGAGAGCATGAGTTGATAGCAAATGCCGAT,-0.244
2,ACTAGCAGGCCAAGTTAGGGTCACTCAAACAAAG,3.15
3,CGTGCTAGGTCATGGTCAGCTAATCTACAGTATG,1.7
4,GATACAGGGTCAAGGCTAGAGTACGCGTATTGAT,4.6
5,ATCGAAAGGTCGATGGTGAGTATACCCACCCGAA,1.78
6,TCTCGTAGGACACGAAAGGTCAGAGCTCGACATC,3.09
7,TCTATTAGTTGAAGGGCAACCGTCGAGTCCGTTT,0.884
8,ACAGACAGGTGATGAAGGTAACTCTGGCTATCAT,0.00307
9,ACAGACAGGTAAGTGAAGGTAACTCAGCTGGACG,-0.31
10,CCTACTGGGCCAAGGTCATGGATCAGTCAAAGCA,3.05
11,GCTCGTAGGACAAGGTCAGAGCTTTGTCCGTAGA,1.4
12,CGTCCAAGGTCATAGGAGGTCAGTGTAGACAGAT,6.49
13,GTACCAAGGTGGATAGGTCGTTGATGAGTAGGCG,-0.168
14,TCATATAGGTAATACATGTGAAAGTCGGCATCTA,1.07
15,ATCTCTAGGTAAGACTCAGTGCAGTGAAGAACGC,-0.0962
16,CCGAGTAGGGTATGGGGCATTCAGGCAACGGTGA,-0.217
17,TGTCAAAGTTCAAAGGGAACGTAAGTATCCACAC,4.92
18,TGAATGGGGTTATAAGATCAGGGAACGTTGCAAA,2.58
19,TTACCAAGGTGAAAGGTAGTTGATGCACGCCTTG,0.524
20,CCTAGTTGGTCAGCAGGTCACACACCGGATATGA,2.32

# — the supplement of paper PMC6555819
